In PubChem BioAssay (Tox21):
Results filed as inconclusive are left out. Entries that show only a call come without a potency. Activity calls are given as the source filed them. Unless noted, the call rests on the fitted dose curve; in most records, active means well fitted curve in the direction sought with a large enough effect in the repeat runs; inconclusive means weak or mixed curves; inactive means no such curve, though single readings can be large; an effect the other way counts as inactive or inconclusive.

Experiments:
[1] = qHTS assay to identify small molecule antagonists of the sonic hedgehog signaling (Shh) pathway (AID 1259369; calls by dose curve; further: nearly all actives have a fitted effect of over 45% in size)
Summary of the method: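 Inhibition of Shh signalling is measured as reduced Gli1-response-element firefly luciferase output in an NIH/3T3-derived stable reporter clone stimulated with conditioned medium for 24hr.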

[2] = qHTS assay to identify small molecule agonists of the androgen receptor (AR) signaling pathway in the presence of an antagonist - cell viability counter screen (AID 1259379);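 further: MDA-kb2 human breast cancer cells carrying an MMTV luciferase reporter; series mostly up to about 92 µM; nearly all actives have a fitted effect of over 25% in size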
Summary of the method: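 Fluorescence from CellTiter-Fluor, added after 15 hr and read 1 hr later, gave cell viability. Cells were MDA-kb2 exposed to compounds (15 concentrations) in the presence of 3.0uM nilutamide at 37C, 0% CO2.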

[3] = qHTS assay to identify small molecule antagonists of the estrogen receptor beta (ER-beta) signaling pathway - cell viability counter screen (AID 1259382);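 further: HEK293T cells carrying ER-beta-UAS-bla reporter stimulated with estradiol; series mostly up to about 92 µM; nearly all actives have a fitted effect of over 55% in size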
Summary of the method: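 Following a 6 hr plating period, HEK293T cells carrying a UAS-driven beta-lactamase reporter under ER-beta control received compounds and 1nM E2 (final). After 16 hr at 37C and 2 hr substrate loading, CellTiter-Glo luminescence indicated viability.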

[4] = target: Estrogen receptor (Homo sapiens) (UniProt P03372); experiment: qHTS assay to identify small molecule agonists of the estrogen receptor alpha (ER-alpha) signaling pathway in the presence of an antagonist (AID 1259383; calls by dose curve; further: top concentration of the series differs between compounds; nearly all actives have a fitted effect of over 15% in size)
Estrogen receptor (Homo sapiens), sequence (P03372 whole entry, looked up): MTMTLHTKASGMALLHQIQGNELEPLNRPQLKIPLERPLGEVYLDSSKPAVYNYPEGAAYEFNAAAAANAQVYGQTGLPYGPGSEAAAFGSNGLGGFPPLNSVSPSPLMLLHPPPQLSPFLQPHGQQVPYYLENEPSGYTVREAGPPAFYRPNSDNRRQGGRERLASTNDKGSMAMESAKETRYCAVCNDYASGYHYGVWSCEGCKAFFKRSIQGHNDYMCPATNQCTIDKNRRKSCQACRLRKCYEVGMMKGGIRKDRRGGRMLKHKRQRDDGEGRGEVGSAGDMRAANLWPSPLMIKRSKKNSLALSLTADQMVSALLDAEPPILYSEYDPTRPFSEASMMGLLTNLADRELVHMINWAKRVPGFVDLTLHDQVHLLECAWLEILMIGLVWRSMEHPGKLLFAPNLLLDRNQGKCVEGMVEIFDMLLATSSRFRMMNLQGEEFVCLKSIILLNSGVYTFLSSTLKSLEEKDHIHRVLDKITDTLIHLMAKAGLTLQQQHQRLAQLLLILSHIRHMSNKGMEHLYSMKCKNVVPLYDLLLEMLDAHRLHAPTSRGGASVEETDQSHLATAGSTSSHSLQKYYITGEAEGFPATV
Summary of the method: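 Cells are hormone-deprived for 5 days (charcoal-stripped FBS, no phenol red), plated for 24hr, spiked with 10.0nM ICI-182,780, then dosed at 15 concentrations. After 22hr at 37C, ONE-Glo luminescence reports ERE-luciferase activity.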

[5] = qHTS assay to identify small molecule agonists or antagonists of the thyroid stimulating hormone receptor (TSHR) signaling pathway - wild type cell line counter screen (AID 1259384; calls by dose curve)
Summary of the method: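 Counter screen in untransfected Hek293: compounds (15-point titration, triplicate) plus phosphodiesterase inhibitor Ro20-1724 added after 18 h plating; 30 min RT. Intracellular cAMP via competitive d2/cryptate immunoassay, 1 h incubation.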

[6] = target: Progesterone receptor (Homo sapiens) (UniProt P06401); experiment: qHTS assay to identify small molecule agonists of the progesterone receptor (PR) signaling pathway (AID 1346784; calls by dose curve; further: nearly all actives have a fitted effect of over 30% in size)
Progesterone receptor (Homo sapiens), sequence (P06401 whole entry, looked up): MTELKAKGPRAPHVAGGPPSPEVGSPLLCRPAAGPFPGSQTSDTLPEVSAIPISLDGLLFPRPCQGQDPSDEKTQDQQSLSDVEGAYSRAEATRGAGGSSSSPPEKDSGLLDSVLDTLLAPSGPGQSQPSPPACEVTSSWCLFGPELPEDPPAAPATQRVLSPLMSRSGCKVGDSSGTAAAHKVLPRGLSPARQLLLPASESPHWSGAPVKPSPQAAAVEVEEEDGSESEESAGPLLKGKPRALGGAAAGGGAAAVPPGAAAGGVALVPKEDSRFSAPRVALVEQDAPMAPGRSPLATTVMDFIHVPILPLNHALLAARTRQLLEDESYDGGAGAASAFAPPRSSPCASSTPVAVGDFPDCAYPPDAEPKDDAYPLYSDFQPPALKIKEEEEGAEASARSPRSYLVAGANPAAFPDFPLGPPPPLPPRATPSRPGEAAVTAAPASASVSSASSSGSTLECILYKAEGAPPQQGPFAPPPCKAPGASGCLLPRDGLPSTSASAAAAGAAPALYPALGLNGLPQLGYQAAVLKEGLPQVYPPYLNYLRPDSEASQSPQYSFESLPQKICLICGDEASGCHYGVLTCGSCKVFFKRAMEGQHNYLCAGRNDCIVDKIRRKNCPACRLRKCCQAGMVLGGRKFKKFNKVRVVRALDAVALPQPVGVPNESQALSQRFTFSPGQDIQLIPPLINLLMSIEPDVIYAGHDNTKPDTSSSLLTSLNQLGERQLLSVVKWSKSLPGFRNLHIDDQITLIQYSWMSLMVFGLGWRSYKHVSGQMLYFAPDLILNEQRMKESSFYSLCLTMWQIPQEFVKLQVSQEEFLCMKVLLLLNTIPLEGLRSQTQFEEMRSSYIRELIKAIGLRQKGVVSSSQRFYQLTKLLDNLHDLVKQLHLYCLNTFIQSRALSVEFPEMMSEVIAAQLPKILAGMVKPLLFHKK
Summary of the method: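 Agonist qHTS: compounds pinned onto 3,000 PR-UAS-bla HEK 293T cells per well in charcoal-stripped serum medium, 16hr at 37C, then beta-lactamase activity measured by LiveBLAzer FRET fluorescence after 2 hours at room temperature.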

[7] = qHTS assay to identify small molecule antagonists of the progesterone receptor (PR) signaling pathway - cell viability counter screen (AID 1346798); further: series mostly up to about 92 µM; nearly all actives have a fitted effect of over 50% in size
Summary of the method: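 Cytotoxicity read as CellTiter-Glo luminescence (30 min, room temperature) in the same wells as the beta-lactamase readout. HEK293T PR-UAS-bla cells in charcoal-stripped 2% FBS received compound and R5020, then 16 h at 37C, 5% CO2.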

[8] = qHTS assay to identify small molecule agonists of the progesterone receptor (PR) signaling pathway - cell viability counter screen (AID 1346799; calls by dose curve; further: nearly all actives have a fitted effect of over 45% in size; further: potency means the concentration at half of the fitted maximal effect)
Summary of the method: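 Cytotoxicity measured by CellTiter-Glo luminescence (30 min, RT) in the same wells as the PR beta-lactamase agonist read. Those HEK293T cells had 16 h compound treatment at 37 C in 2% charcoal-stripped FBS medium.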

[9] = qHTS assay to identify small molecule antagonists of the TGF-beta/Smad signaling pathway - cell viability counter screen (AID 1346824); further: nearly all actives have a fitted effect of over 50% in size
Summary of the method: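 Cytotoxicity counter-screen run in the same wells as the beta-lactamase Smad reporter read: CellTiter-Glo luminescence after 30 min at room temperature. HEK 293T SBE-bla cells had 5 hr compound exposure at 37 C with TGF-beta1 (0.25 ng/mL stock).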

[10] = qHTS assay to identify small molecule agonists of the TGF-beta/Smad signaling pathway - cell viability counter screen (AID 1346829); further: top concentration of the series differs between compounds; nearly all actives have a fitted effect of over 45% in size
Summary of the method: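 Cytotoxicity counter screen: CellTiter-Glo luminescence (30 min, room temperature) measured in the SBE-bla HEK 293T reporter wells after 5 hr compound treatment at 37 C and the 2 hr substrate step.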

[11] = target: Thyrotropin-releasing hormone receptor (Homo sapiens) (UniProt P34981); experiment: qHTS assay to identify small molecule antagonists of the thyrotropin-releasing hormone receptor (TRHR) signaling pathway (AID 1346877; active means well fitted inhibition curve with a large enough effect in the repeat runs, not every such curve was filed as active; further: series mostly up to about 51 µM)
Thyrotropin-releasing hormone receptor (Homo sapiens), sequence (P34981 whole entry, looked up): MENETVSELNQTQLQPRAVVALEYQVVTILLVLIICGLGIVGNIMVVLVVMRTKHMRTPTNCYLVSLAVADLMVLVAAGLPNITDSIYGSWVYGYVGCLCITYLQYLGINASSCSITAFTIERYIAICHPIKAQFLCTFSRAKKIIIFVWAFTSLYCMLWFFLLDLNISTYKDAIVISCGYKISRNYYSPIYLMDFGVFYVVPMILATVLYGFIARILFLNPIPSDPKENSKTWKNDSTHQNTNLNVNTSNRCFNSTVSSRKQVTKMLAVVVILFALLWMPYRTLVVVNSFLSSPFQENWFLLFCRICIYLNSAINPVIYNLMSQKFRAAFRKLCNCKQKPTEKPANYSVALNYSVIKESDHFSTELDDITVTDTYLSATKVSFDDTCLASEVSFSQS
Summary of the method: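 Cells (TRHR-HEK293) are plated and kept 18 h at 37 °C/5% CO2. A calcium-sensitive dye is added for 2 h, compound follows for 5 min at room temperature, and TRH is then given at 1 nM final.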

[12] = qHTS assay to identify small molecule agonists of the estrogen receptor beta (ER-beta) signaling pathway - cell viability counter screen (AID 1259380); further: nearly all actives have a fitted effect of over 30% in size; further: potency means the concentration at half of the fitted maximal effect
Summary of the method: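 Same-well viability counter screen. Cells: ER-beta-UAS-bla HEK293T, plated 6 hr before compound, in 2% charcoal-stripped FBS. Compound exposure 16 hr, 37C; viability by CellTiter-Glo luminescence after 30 min at room temperature.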

[13] = target: Androgen receptor (Homo sapiens) (UniProt P10275); experiment: qHTS assay to identify small molecule agonists of the androgen receptor (AR) signaling pathway in the presence of an antagonist (AID 1259381; calls by dose curve; further: nearly all actives have a fitted effect of over 15% in size)
Androgen receptor (Homo sapiens), sequence (P10275 whole entry, looked up): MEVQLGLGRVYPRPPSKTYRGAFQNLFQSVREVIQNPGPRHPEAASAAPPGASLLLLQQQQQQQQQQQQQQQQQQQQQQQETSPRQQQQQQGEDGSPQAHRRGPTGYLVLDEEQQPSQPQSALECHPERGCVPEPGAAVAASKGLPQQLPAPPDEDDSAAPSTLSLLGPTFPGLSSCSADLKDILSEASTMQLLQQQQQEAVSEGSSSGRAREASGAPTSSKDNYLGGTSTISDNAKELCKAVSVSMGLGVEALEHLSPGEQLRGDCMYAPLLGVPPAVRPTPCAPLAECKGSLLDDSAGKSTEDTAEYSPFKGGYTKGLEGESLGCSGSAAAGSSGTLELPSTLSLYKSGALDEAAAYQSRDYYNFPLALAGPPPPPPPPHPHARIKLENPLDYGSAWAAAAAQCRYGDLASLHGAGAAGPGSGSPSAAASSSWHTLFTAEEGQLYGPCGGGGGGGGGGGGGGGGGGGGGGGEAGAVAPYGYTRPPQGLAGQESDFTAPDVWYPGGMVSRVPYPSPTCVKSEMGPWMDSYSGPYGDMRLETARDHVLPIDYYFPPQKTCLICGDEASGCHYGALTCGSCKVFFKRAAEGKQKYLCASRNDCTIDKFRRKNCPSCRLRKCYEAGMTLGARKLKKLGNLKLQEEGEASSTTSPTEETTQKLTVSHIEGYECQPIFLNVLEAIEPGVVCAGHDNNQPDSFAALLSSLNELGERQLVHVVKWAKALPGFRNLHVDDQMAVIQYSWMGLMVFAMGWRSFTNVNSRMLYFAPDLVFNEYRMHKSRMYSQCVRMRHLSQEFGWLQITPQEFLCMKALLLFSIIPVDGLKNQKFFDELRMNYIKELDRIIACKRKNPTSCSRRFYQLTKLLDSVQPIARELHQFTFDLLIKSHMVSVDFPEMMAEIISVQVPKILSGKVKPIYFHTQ
Summary of the method: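 Cells are MDA-kb2 (human breast carcinoma, MMTV-luc, AR/GR responsive). Nilutamide is present at 3.0uM final throughout; compounds are added at 15 concentrations and incubated 16hr at 37C before ONE-Glo luminescence detection.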

[14] = target: Thyrotropin receptor (Homo sapiens) (UniProt P16473); experiment: qHTS assay to identify small molecule antagonists of the thyroid stimulating hormone receptor (TSHR) signaling pathway (AID 1259385; calls by dose curve; further: nearly all actives have a fitted effect of over 20% in size)
Thyrotropin receptor (Homo sapiens), sequence (P16473 whole entry, looked up): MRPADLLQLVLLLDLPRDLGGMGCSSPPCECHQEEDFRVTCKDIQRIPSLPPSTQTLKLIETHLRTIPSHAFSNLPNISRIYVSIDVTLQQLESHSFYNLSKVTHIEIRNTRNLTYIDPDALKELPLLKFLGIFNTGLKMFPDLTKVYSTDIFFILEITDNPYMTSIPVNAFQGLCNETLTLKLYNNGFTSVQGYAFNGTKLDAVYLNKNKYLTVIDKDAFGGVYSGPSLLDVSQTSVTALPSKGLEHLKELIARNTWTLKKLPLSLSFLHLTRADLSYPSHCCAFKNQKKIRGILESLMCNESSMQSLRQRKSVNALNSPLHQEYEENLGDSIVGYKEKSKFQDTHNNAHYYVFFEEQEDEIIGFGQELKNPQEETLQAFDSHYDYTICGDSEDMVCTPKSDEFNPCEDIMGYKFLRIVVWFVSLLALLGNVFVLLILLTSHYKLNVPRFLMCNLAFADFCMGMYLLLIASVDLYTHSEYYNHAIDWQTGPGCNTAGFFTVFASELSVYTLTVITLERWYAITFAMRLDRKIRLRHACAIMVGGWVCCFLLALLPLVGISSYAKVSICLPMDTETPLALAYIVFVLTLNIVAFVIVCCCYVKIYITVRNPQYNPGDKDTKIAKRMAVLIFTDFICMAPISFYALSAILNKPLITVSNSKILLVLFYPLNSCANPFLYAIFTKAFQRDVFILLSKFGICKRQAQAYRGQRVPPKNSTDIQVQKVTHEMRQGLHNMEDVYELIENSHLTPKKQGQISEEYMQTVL
Summary of the method: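 Antagonist mode: compound-treated TSHR-expressing HEK293 cells were stimulated with 1.5 ng/mL TSH (final) in presence of Ro20-1724 for 30 min at RT. HTRF cAMP detection after 1 h; each compound tested at 15 concentrations, triplicate.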

[15] = qHTS assay to identify small molecule agonists of the estrogen receptor alpha (ER-alpha) signaling pathway in the presence of an antagonist - cell viability counter screen (AID 1259386);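 further: series mostly up to about 92 µM; cells exposed to compounds for 22 h at 37 °C before the viability read; nearly all actives have a fitted effect of over 30% in size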
Summary of the method: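 Cells are starved of estrogens for 5 days in charcoal-stripped serum, seeded for 24hr and co-treated with ICI-182,780 (10.0nM final) and test compounds. After 22hr at 37C, viability is read as CellTiter-Fluor fluorescence.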

[16] = qHTS assay to identify small molecule agonists of the TGF-beta/Smad signaling pathway (AID 1346859; active means well fitted activation curve with a large enough effect in the signal ratio in the repeat runs, not every such curve was filed as active; the % refers to the signal ratio; further: series mostly up to about 77 µM)
Summary of the method: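 Fluorescence (ex 405 nm; em 460 and 530 nm) was read 2 h after LiveBLAzer FRET substrate at RT. The preceding compound treatment of overnight-plated SBE-bla HEK293T cells lasted 5 h at 37 C.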

[17] = target: Progesterone receptor (Homo sapiens) (UniProt P06401); experiment: qHTS assay to identify small molecule antagonists of the progesterone receptor (PR) signaling pathway (AID 1346795; active means well fitted inhibition curve with a large enough effect in the signal ratio in the repeat runs, not every such curve was filed as active; the % refers to the signal ratio; further: potency means the concentration at half of the fitted maximal effect)
Summary of the method: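 Antagonist mode with agonist R5020 at 1 nM final and 16 hr incubation at 37C. Reporter was beta-lactamase driven by UAS in HEK293T (PR-UAS-bla), 2% charcoal-stripped serum; signal from LiveBLAzer FRET substrate, 2 hr at room temperature.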

[18] = target: Estrogen receptor beta (Homo sapiens) (UniProt Q92731); experiment: qHTS assay to identify small molecule agonists of the estrogen receptor beta (ER-beta) signaling pathway (AID 1259377; active means well fitted activation curve with a large enough effect in the signal ratio in the repeat runs, not every such curve was filed as active; the % refers to the signal ratio)
Estrogen receptor beta (Homo sapiens), sequence (Q92731 whole entry, looked up): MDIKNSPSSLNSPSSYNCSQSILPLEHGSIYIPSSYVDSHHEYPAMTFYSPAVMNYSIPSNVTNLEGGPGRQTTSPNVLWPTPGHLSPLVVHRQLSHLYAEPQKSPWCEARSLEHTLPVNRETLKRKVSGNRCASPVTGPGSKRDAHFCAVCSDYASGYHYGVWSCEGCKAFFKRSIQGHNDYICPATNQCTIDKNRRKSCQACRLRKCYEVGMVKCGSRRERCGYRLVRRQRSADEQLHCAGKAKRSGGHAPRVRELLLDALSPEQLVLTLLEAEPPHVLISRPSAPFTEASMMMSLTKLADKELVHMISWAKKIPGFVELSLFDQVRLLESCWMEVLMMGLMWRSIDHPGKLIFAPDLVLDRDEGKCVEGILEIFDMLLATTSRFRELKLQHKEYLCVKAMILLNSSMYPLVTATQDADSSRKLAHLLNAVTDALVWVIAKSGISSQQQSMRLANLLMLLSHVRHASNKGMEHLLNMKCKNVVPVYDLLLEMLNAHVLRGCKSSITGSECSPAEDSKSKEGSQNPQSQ
Summary of the method: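 Ratiometric beta-lactamase FRET read-out came after 2 h substrate loading at room temperature. It followed 16 h compound treatment at 37C of GripTite HEK293T cells carrying a UAS-bla reporter, plated in 2% charcoal-stripped FBS medium.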

[19] = target: Estrogen receptor beta (Homo sapiens) (UniProt Q92731); experiment: qHTS assay to identify small molecule antagonists of the estrogen receptor beta (ER-beta) signaling pathway (AID 1259378; active means well fitted inhibition curve with a large enough effect in the signal ratio in the repeat runs, not every such curve was filed as active; the % refers to the signal ratio)
Summary of the method: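 Antagonist mode: compounds added to beta-lactamase reporter HEK293T ER-beta-UAS cells stimulated with E2 (1nM final), 16 hr at 37C. LiveBLAzer B/G FRET substrate, 2 hours room temperature, fluorescence read-out.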

SMILES	Potency [1]	Potency [2]	Potency [3]	Potency [4]	outcome [5]	Potency [6]	Potency [7]	Potency [8]	outcome [9]	outcome [10]	outcome [11]	Potency [12]	Potency [13]	Potency [14]	Potency [15]	outcome [16]	Potency [17]	Potency [18]	Potency [19]
Clc1cc(Cl)c2c(c1)N=C1CCCCCN1C2	inactive	inactive	inactive	inactive	inactive	inactive	inactive	inactive	inactive	inactive	inactive								
O=C(O)c1cccc(C(=O)O)c1C(=O)O	inactive	inactive		inactive	inactive		inactive	34.7 µM (active)	inactive	inactive	inactive	13.8 µM (active)	inactive	inactive	inactive	inactive			
COc1cc(C)c(Cc2cnc(N)nc2N)cc1OC		inactive	inactive	inactive		inactive	inactive		inactive	inactive	inactive	inactive			inactive	inactive			
Cc1ccc(NC=O)c(C)c1	inactive		inactive	inactive	inactive	inactive	inactive	inactive	inactive	inactive	inactive	inactive			inactive	inactive	inactive		
CCCC(=O)OCCC(C)C	inactive	inactive		inactive	inactive	inactive	inactive	inactive	inactive	inactive	inactive	inactive	inactive	inactive	inactive	inactive	inactive		
CO[C@@H]1COCC[C@@H]1N[C@@H]1CC[C@@](C(=O)N2CCc3ncc(C(F)(F)F)cc3C2)(C(C)C)C1	inactive		inactive		inactive		inactive		inactive	inactive	inactive	inactive			inactive	inactive			
CC1=C(C)C(=O)C(C(CCCCCC(=O)O)c2ccccc2)=C(C)C1=O (stereo not drawn)	inactive	inactive		inactive		inactive	inactive	inactive	inactive	inactive	inactive				inactive			inactive	
SCCOCCOCCS	inactive	inactive	inactive	inactive		inactive	inactive	inactive	inactive	inactive	inactive				inactive	inactive	inactive		
CCCCC(CC)COCCC#N (stereo not drawn)	inactive	inactive	inactive		inactive	inactive	inactive	inactive	inactive	inactive	inactive	inactive			inactive	inactive	inactive		
CC(Cc1ccccc1)(NC(=O)CN)c1ccccc1 (stereo not drawn)		inactive	inactive	inactive	inactive	inactive	inactive	inactive	inactive	inactive					inactive	inactive		inactive	inactive
COc1ccc(C(=O)c2ccc(C)cc2)c(O)c1	inactive	inactive	inactive	inactive	inactive		inactive			inactive	inactive	inactive			inactive		19.5 µM (active)		
O=C1CCCN1CCO	inactive	inactive		inactive	inactive	inactive			inactive	inactive	inactive	43.3 µM (active)		inactive	inactive	inactive			inactive
C[C@H](CN1CCCC1)C(=O)c1ccc(C(F)(F)F)cc1	inactive	inactive			inactive	inactive	inactive	inactive	inactive	inactive	inactive				inactive	inactive	inactive	inactive	inactive
Cc1cc(N)n(-c2ccccc2)n1	inactive	inactive	inactive	inactive	inactive		inactive	inactive	inactive	inactive	inactive	inactive		inactive	inactive	inactive	inactive	inactive	inactive
O=C(O)c1cccnc1Nc1cccc(C(F)(F)F)c1	inactive	inactive		inactive		inactive			inactive	inactive	inactive				inactive	inactive			
O=C1C=CCCC1	inactive	inactive	inactive	inactive	inactive	inactive	inactive	inactive	inactive	inactive				inactive	inactive	inactive	inactive	inactive	inactive
N#CCCCC(C#N)CCC#N (stereo not drawn)	inactive	inactive	inactive	inactive	inactive	inactive	inactive	inactive	inactive	inactive		inactive		inactive	inactive	inactive	inactive		
CC(C)=CCCC(C)C=O (stereo not drawn)	inactive	inactive	inactive	inactive	inactive	inactive	inactive	inactive	inactive	inactive	inactive			inactive	inactive	inactive	inactive		inactive
CCC(CC)C(=O)O	inactive	inactive	inactive	inactive		inactive	inactive	inactive	inactive	inactive	inactive				inactive	inactive	inactive	inactive	inactive
Cc1c(N=C=O)cccc1N=C=O	inactive		inactive	inactive	inactive		inactive	inactive	inactive	inactive	inactive		inactive	inactive	inactive	inactive		inactive	inactive
